Measured values: the supplement of paper PMC12494721
Structures can show the parent of a compound that is named as a salt.

Experiments:
Settings in all cases: incubation time: 27 h, anaerobic, 37 °C;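 for the amine columns active = adjusted P below 0.05 in both replicates with a change the same way and a mean fold change under 0.8 or over 1.25; inactive = the rest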
[1] = system: Clostridium sporogenes DSM 1664; assay: growth (OD595) fold change vs plate DMSO controls (fold change (ratio)); higher = more growth
In short: (§1)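 Shaken 96-well cultures in mGAM, grown anaerobically for 27 h at 37 °C, were read at 595 nm. OD came from blank-subtracted readings, corrected for background with 20 µM compound solutions in water and scaled by a calibration factor of 5. Growth is the fold change versus the plate's median DMSO control. Values average 2 biological replicates, and any fold change above 1.5 is NA.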

Escherichia coli IAI1 [2] = assay: as above
In short: as §1

[3] = system: Klebsiella aerogenes DSM 30053; assay: as above
In short: as §1

[4] = system: Ruminococcus gnavus DSM 108212; assay: as above
In short: as §1

[5] = system: Klebsiella aerogenes DSM 30053; assay: fold change of Histamine concentration vs plate DMSO controls (fold change (ratio)); higher = more amine produced, active = hit call of the paper (significant change in both replicates, either direction)
In short: (§2)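 Amine values are fold changes relative to DMSO-only wells on the same plate. They derive from 27 h, 37 °C anaerobic mGAM cultures of four gut bacterial strains in 80 µL wells, dosed at 20 µM final, or 50 µM final for sweeteners. Extraction of the whole culture, LC–triple-quadrupole MS in dynamic MRM mode, external calibration curves and within-batch drift correction were used, with 2 biological replicates averaged.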

[6] = system: Clostridium sporogenes DSM 1664; assay: fold change of Tryptamine concentration vs plate DMSO controls (fold change (ratio)); higher = more amine produced, active = hit call of the paper (significant change in both replicates, either direction)
In short: as §2

[7] = system: Ruminococcus gnavus DSM 108212; assay: as above
In short: as §2

Escherichia coli IAI1 [8] = assay: fold change of Putrescine concentration vs plate DMSO controls (fold change (ratio)); higher = more amine produced, active = hit call of the paper (significant change in both replicates, either direction)
In short: as §2

[9] = system: Klebsiella aerogenes DSM 30053; assay: as above
In short: as §2

Escherichia coli IAI1 [10] = assay: fold change of Cadaverine concentration vs plate DMSO controls (fold change (ratio)); higher = more amine produced, active = hit call of the paper (significant change in both replicates, either direction)
In short: as §2

[11] = system: Klebsiella aerogenes DSM 30053; assay: as above
In short: as §2

[12] = system: Ruminococcus gnavus DSM 108212; assay: fold change of 2-Phenylethylamine concentration vs plate DMSO controls (fold change (ratio)); higher = more amine produced, active = hit call of the paper (significant change in both replicates, either direction)
In short: as §2

Structure (SMILES) | growth [1] | growth (Escherichia coli IAI1 [2]) | growth [3] | growth [4] | fold change of Histamine concentration [5] | fold change of Tryptamine concentration [6] | fold change of Tryptamine concentration [7] | fold change of Putrescine concentration (Escherichia coli IAI1 [8]) | fold change of Putrescine concentration [9] | fold change of Cadaverine concentration (Escherichia coli IAI1 [10]) | fold change of Cadaverine concentration [11] | fold change of 2-Phenylethylamine concentration [12]
NC(=O)N1c2ccccc2C=Cc2ccccc21 [Carbamazepine] (20 µM) | 0.968 | 1.08 | 1.01 | 1.17 | 1.03 (inactive) | 0.973 (inactive) | 1.02 (inactive) | 1.03 (inactive) | 1 (inactive) | 1.04 (inactive) | 1.01 (inactive) | 0.987 (inactive)
C[C@H](CCC(=O)O)[C@H]1CC[C@H]2[C@@H]3[C@@H](O)C[C@@H]4C[C@H](O)CC[C@]4(C)[C@H]3CC[C@]12C [Urosiol] (20 µM) | 0.969 | 1.05 | 1.06 | 1.02 | 0.998 (inactive) | 1.08 (inactive) | 1.08 (inactive) | 1.01 (inactive) | 0.961 (inactive) | 0.954 (inactive) | 1.05 (inactive) | 1.1 (inactive)
CSc1ccc2c(c1)N(CCC1CCCCN1C)c1ccccc1S2 (configuration not stated) [Thioridazine hydrochloride] (20 µM) | 1.15 | 1.03 | 1.01 | 1.25 | 0.936 (inactive) | 1.12 (inactive) | 0.808 (inactive) | 1.04 (inactive) | 0.948 (inactive) | 1.1 (inactive) | 1.02 (inactive) | 0.941 (inactive)
N=C(N)N/N=C/c1c(Cl)cccc1Cl [Guanabenz acetate] (20 µM) | 0.918 | 0.923 | 0.914 | 1.48 | 1.02 (inactive) | 1.03 (inactive) | 1.02 (inactive) | 0.979 (inactive) | 0.99 (inactive) | 1.01 (inactive) | 0.973 (inactive) | 1.02 (inactive)
O=C(Oc1cccc2cccnc12)c1ccccc1 [Benzoxiquine] (20 µM) | 1.09 | 0.939 | 1.04 | 1.13 | 0.957 (inactive) | 1.03 (inactive) | 1.03 (inactive) | 0.984 (inactive) | 1.02 (inactive) | 0.995 (inactive) | 1.01 (inactive) | 1.07 (inactive)
COC(=O)CCc1ccc(OCC(O)CNC(C)C)cc1 (configuration not stated) [Esmolol hydrochloride] (20 µM) | 0.978 | 0.87 | 0.987 | 0.947 | 0.88 (inactive) | 0.972 (inactive) | 1.1 (inactive) | 0.959 (inactive) | 0.988 (inactive) | 1.09 (inactive) | 1.02 (inactive) | 1.07 (inactive)
